# Laboratory results published in PMC4336329 (PLoS ONE, 2015).
# Screen size: about 310,000 compounds; about 14,000 (4.5%) showed an effect of 50% or more. The effect is printed as a negative number. The full list was thinned out, with strong results kept by preference.
# Target: human ether-à-go-go-related gene (hERG) potassium channel (human, UniProt Q12809)
# Experiment: primary screen, population patch clamp on CHO cells stably expressing hERG; higher = less effect of the substance
# 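Note: peak tail current of the secondary pulse compared with the same well before compound.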
# human ether-à-go-go-related gene (hERG) potassium channel, sequence (Q12809 whole entry, looked up): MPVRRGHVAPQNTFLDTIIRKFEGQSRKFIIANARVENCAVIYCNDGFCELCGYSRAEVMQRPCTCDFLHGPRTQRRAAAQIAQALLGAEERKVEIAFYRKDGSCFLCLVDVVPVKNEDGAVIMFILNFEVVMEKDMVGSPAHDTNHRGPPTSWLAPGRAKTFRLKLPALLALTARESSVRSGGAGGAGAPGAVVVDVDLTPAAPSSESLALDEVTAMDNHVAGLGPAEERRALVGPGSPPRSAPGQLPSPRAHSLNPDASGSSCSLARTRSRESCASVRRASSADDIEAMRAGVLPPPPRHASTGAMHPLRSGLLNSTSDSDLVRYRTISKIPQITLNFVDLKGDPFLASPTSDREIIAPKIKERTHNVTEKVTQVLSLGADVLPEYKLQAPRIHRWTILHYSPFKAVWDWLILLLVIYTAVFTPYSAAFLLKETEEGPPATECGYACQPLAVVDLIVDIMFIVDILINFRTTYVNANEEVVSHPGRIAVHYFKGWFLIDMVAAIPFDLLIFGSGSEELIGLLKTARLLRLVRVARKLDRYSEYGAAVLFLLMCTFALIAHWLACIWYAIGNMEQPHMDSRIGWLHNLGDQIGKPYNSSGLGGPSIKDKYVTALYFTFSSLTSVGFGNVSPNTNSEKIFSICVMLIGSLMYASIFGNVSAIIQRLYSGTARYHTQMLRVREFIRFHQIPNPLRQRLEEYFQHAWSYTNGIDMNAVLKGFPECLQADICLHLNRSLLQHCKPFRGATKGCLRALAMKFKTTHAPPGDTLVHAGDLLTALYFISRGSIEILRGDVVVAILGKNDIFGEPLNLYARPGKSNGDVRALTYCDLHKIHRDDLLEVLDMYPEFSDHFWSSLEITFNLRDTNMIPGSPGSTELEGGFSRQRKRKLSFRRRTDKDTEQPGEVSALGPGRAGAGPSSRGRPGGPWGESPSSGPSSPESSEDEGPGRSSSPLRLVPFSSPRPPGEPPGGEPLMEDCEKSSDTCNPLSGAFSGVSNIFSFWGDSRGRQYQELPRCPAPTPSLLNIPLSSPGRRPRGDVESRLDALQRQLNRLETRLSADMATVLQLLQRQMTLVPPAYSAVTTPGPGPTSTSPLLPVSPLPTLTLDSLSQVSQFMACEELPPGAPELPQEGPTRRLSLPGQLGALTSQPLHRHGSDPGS
row,Structure (SMILES),"hERG current change (%, negative = inhibition) at 10uM"
1,Brc1ccc(-c2cnc3n2CCCC3)cc1,-34.2%
2,CCN(CC(=O)NCc1cccs1)C(=O)CCCOc1ccccc1,-35.2%
3,CC1(C)CC(=O)c2cc(C(=O)NC3CCSC3=O)c(=O)n(-c3ccccc3)c2C1 (stereo not shown),-0.214%
4,COc1ccc(C(=O)NCc2ccccc2CN2CCCC2)cc1S(=O)(=O)Nc1ccc(C)cc1,-57.9%
5,CN(Cc1ccccc1)CC(O)COc1ccc(CNCCc2ccncc2)cc1 (stereo not shown),-17.5%
6,Cc1cc(Nc2ccc([N+](=O)[O-])cc2)c2ccccc2n1,-20%
7,Cc1cc(C)cc(C(=O)OCC(=O)Nc2ncccn2)c1,-0.75%
8,O=C(O)c1ccc(CSCc2ccccc2F)o1,-1.86%
9,CCCCC1=CC2=CC(=O)C(C)(OC(=O)CC)C(=O)C2=CN1CCCCO (stereo not shown),0.395%
10,CCC(C)NC(=O)CS(=O)Cc1nc(-c2cccc(OC)c2)oc1C (stereo not shown),2.84%
11,COc1ccc(OC(C)C(=O)Nc2ccccc2F)cc1 (stereo not shown),13.1%
12,CCN(CC)CCOC(=O)c1ccc(NC(=O)c2ccc(Cl)c(S(=O)(=O)N3CCCCCC3)c2)cc1.Cl,13.7%
13,CCOC(=O)C1CCN(C(=O)c2sc3nc(-c4ccc(F)cc4)cn3c2C)CC1,-60.5%
14,O=C(Nc1c(C(=O)N2CCN(c3ccccn3)CC2)oc2ccccc12)c1cccc([N+](=O)[O-])c1,-48.8%
15,CCOC(=O)C1CCN(/C=C2/C(=O)NC(=S)N(c3cccc(OC)c3)C2=O)CC1,19.4%
16,CCC(C)[C@H](NC(=O)[C@H](Cc1ccccc1)n1c(=O)[nH]c2ccccc2c1=O)C(=O)NCC1CCC(C(=O)O)CC1 (stereo partly shown),20.4%
17,OCCNc1nc2ccccc2[nH]1,12.8%
18,CCC(C)NCCOCCOc1ccc(C)cc1Br.O=C(O)C(=O)O (stereo not shown),-41%
19,CCOC(=O)c1c(-c2ccc(C)cc2)csc1NC(=O)CCN1CCOCC1,-42.1%
20,COCCn1c(SCC(=O)N2CCCCC2)nc2c([nH]c3ccccc32)c1=O,-20.5%
21,COc1ccccc1OCCNC(=O)c1ccc2c(c1)CCC2,-5.96%

row,Structure (SMILES),"hERG current change (%, negative = inhibition) at 10uM"
1,CCCn1c(C(Cc2ccccc2)NC(=O)COC)nc2ccccc21 (stereo not shown),2.2%
2,COc1ccccc1NC(=S)N(CCCN(C)C)Cc1cc2cc3c(cc2[nH]c1=O)OCO3,33.3%
3,CCOC(=O)N1CCC(N2Cc3cccc(C(=O)Nc4cccc(F)c4)c3C2=O)CC1,-72.1%
4,CCOC(=O)c1c(CN2CCOCC2)oc2ccc(OC(C)=O)cc12,13.9%
5,O=C(N/N=C/c1ccco1)c1cc(-c2ccccc2)nc2ccccc12,2.45%
6,O=C(c1ccc2c(c1)OCO2)C1CCCN(C(=O)NCc2ccccc2)C1 (stereo not shown),-14.3%
7,c1ccc2c3c([nH]c2c1)-c1[nH]ncc1CC3,1.38%
8,C=Cn1ccnc1P(=S)(c1ccc(N(C)C)cc1)c1nccn1C=C,3.93%
9,OCC1(CCOc2ccccc2)CCN(C2Cc3ccccc3C2)CC1,-72.8%
10,O=C1Nc2ccc(C(F)(F)F)cc2N2CCCC12 (stereo not shown),-1.52%
11,CC(C)NC(=O)C1(O)c2ccccc2NC(=O)N1c1ccc(Cl)c(Cl)c1 (stereo not shown),9.1%
12,CN1CCN(Cc2cn(C)c3ccccc23)CC1CCO (stereo not shown),25.5%
13,COc1ccc(NC(=O)CC2C(=O)N(c3ccccc3)C(=O)N2CCc2cccs2)cc1 (stereo not shown),-32.9%
14,O=C1CCCN1CC(=O)N1CCCC(N2CCN(c3cccc(Cl)c3)CC2)C1 (stereo not shown),8.15%
15,CCCN(CCC)CCCNC(=O)c1ccc(CS(=O)(=O)c2c(Cl)cccc2Cl)o1,-73.1%
16,Cc1cc(NC(=O)Cc2ccccc2)c2ccccc2n1,14.2%
17,COc1ccc(OCC(=O)N2CC3(C)CC2CC(C)(C)C3)cc1 (stereo not shown),-21.2%
18,CCN(Cc1cc2cc(C)ccc2[nH]c1=O)C(=O)c1cccc([N+](=O)[O-])c1,-37.9%
19,O=C(COC(=O)COc1ccccc1[N+](=O)[O-])Nc1cccc(Br)c1,9.05%
20,C/C(=N/NC(=O)CNC(=O)c1cccs1)c1ccco1,11.7%
21,COc1cc2c(cc1NC(=O)C(C)OC(=O)c1ccc(S(=O)(=O)Nc3ccccc3Cl)cc1)oc1ccccc12 (stereo not shown),21.8%

row,Structure (SMILES),"hERG current change (%, negative = inhibition) at 10uM"
1,C(=N\N1CCN(C2c3ccccc3-c3ccccc32)CC1)/c1cccnc1,2.63%
2,COc1ccccc1/C=C/CN1CCN(Cc2ccc(C)o2)C(CCO)C1 (stereo not shown),-12%
3,Nc1c2c(nc3ccccc13)CCC2.O=C(O)/C=C/C(=O)O,-18.2%
4,COCC(=O)Nc1cc(=O)n(C)c(=O)n1C,4.94%
5,OCCC1CN(Cc2cccc3nccnc23)CCN1C1CCCC1 (stereo not shown),-4.4%
6,O=[N+]([O-])c1ccc(N2CCN(S(=O)(=O)c3ccccc3[N+](=O)[O-])CC2)cc1NCc1cccnc1,-8.91%
7,O=C(Nc1ccc2c(c1)OCO2)NC1CCN(Cc2ccccc2)CC1,-24.8%
8,CCN(CC)Cc1ccccc1Sc1ccccc1.O=C(O)/C=C\C(=O)O,-53.3%
9,O=C(CNC(=S)N(CCCN1CCOCC1)Cc1cccs1)NCc1ccc(Cl)cc1,-67.7%
10,CCc1cc2c(=O)n(-c3ccccc3)cnc2s1,5.13%
11,CCc1ccc(CNC(=O)CCC(=O)N2Cc3cccc(OC)c3Oc3ncccc32)cc1,-75%
12,O=S(=O)(NC1=NCCCCCC1)c1cccs1,3.19%
13,Nc1c(S(=O)(=O)c2cc(Cl)ccc2Cl)c2nc3ccccc3nc2n1CCN1CCOCC1,-15.3%
14,O=c1cc(C(F)(F)F)nc(SCc2cccc3ccccc23)[nH]1,24%
15,CN(C)Cc1c(O)ccc2c(=O)c(-c3ccc(Cl)cc3)coc12,-9.92%
16,Cc1occc1C(=O)Nc1ccc2c(c1)OCO2,-7.71%
17,CN1CCN(Cc2cc(C(C)(C)C)c(O)c(C(C)(C)C)c2)CC1,-15.1%
18,CC(=O)c1sc(NC(=O)CSCc2c(C)noc2C)nc1-c1ccccc1,-27.4%
19,COc1ccc(NC(=O)COC(=O)c2ccccc2SCC(=O)N2CCCC2)cc1,-53.9%
20,Cc1cc(Cl)cc(C)c1OCCNCc1ccccc1.O=C(O)C(=O)O,-3.66%
21,CCC(C)NCC(O)(c1ccc(Cl)cc1)c1ccc(Cl)cc1 (stereo not shown),-37.7%

row,Structure (SMILES),"hERG current change (%, negative = inhibition) at 10uM"
1,CN(C)CCCNC(=O)c1cc(C(=O)C2CCCCC2)c[nH]1,-3.99%
2,Cn1nc(C(F)(F)F)c(/C=N/OC(=O)c2ccccc2Cl)c1SCc1ccccc1Cl,-5.41%
3,C/C(=N\OCC(=O)NC12CC3CC(CC(C3)C1)C2)c1cc2ccccc2o1,5.38%
4,CC1CCCN(C(=O)CSc2nnc3n(C4CCCC4)c(=O)c4ccccc4n23)C1 (stereo not shown),-62.7%
5,CSc1ccccc1NC(=O)N1CCCC(C(=O)c2ccc3c(c2)OCO3)C1 (stereo not shown),-39.8%
6,Cc1cc(=O)n(C)c(=O)n1CCCCCCN1CCCC1.O=C(O)C(=O)O,8.96%
7,CCOC(=O)c1cnc(SCCN2CCOCC2)nc1N,9.59%
8,CCCCN1C(=O)c2ccc(C(=O)Nc3cccc(C)c3C)cc2C1=O,17.2%
9,O=C(/C=C\c1cccs1)N1CCN(Cc2ccc3c(c2)OCO3)CC1,-57.8%
10,O=C1C=C(c2ccc3ncccc3c2)C[C@@H](c2ccc(F)cc2)C1,-62.5%
11,CC1CCCN(C(=O)c2ccccc2OC2CCN(S(C)(=O)=O)CC2)C1 (stereo not shown),11.1%
12,CCC(c1nc2ccccc2c(=O)n1CCCn1ccnc1)N1C(=O)c2ccccc2C1=O (stereo not shown),-38.8%
13,CCCn1c(N)c(C(=O)CN(C)CC(=O)Nc2ccc(F)cc2)c(=O)[nH]c1=O,-70.6%
14,CCN(CC(=O)NCCc1ccc(S(N)(=O)=O)cc1)Cc1nc2cc(OC)c(OC)cc2c(=O)[nH]1,0.804%
15,CC(=O)c1cc(CN2CCC(n3nccc3NC(=O)c3ccccc3C)CC2)cs1,-57.8%
16,Cc1ccc(-c2nc(CS(=O)CC(=O)N3CCN(c4ncccn4)CC3)c(C)o2)cc1 (stereo not shown),-54.1%
17,COc1ccc(OCCNC(=S)Nc2cccc3ccccc23)cc1,3.79%
18,CC(C)c1cc(CNC(=O)CC2C(=O)NCCN2CC2CCCCC2)on1 (stereo not shown),11.2%
19,Cc1cc(C)c2[nH]c(=O)c(CN(CC3CCCO3)C(=S)NCc3ccco3)cc2c1 (stereo not shown),-4.81%
